Compound activity deposited in PubChem BioAssay by National Center for Advancing Translational Sciences (NCATS).
Texas Red fluor = compounds fluorescent in Texas Red spectral region. Compound fluorescence, Texas Red channel, 547/618 nm; active compounds read high. max dye-equivalent concentration, M. 59,000 compounds, 0.06% hits. AID 587; in the data active = max dye-equivalent concentration above about 10 nM; inconclusive = between about 1.1 nM and that limit
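Dye-equivalent concentrations come from scaling compound signal (ex 547, em 618 nm) to six Texas Red standard concentrations run on every plate, after 15 min room-temperature incubation in pH 8.0 Tris (100 mM).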
Rhodamine fluor = rhodamine region autofluorescence. max dye-equivalent concentration, M. 59,000 compounds, 0.05% hits. Rhodamine-region fluorescence, 547/598 nm, Tris buffer; active compounds read high. AID 594; in the data active = max dye-equivalent concentration above about 11 nM; inconclusive = between about 1.1 nM and that limit
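qHTS spectral profiling of compounds without any target or enzyme present, in pH 8.0 Tris buffer; plates were read after a 15-minute room-temperature incubation using the rhodamine-region filter set.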
A488 fluor = compound autofluorescence in A488 spectral region; compound autofluorescence, A488 spectral region, dye equivalency; Compound Type: qHTS ECL - MLSMR; max dye equivalency, M; 59,000 compounds, 0.1% hits
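Compound autofluorescence was read in 100 mM Tris pH 8.0 after 15 min at room temperature, ex 480 nm/em 540 nm. Intensities were converted to A488 dye-equivalent concentration using an on-plate six-point A488 standard curve.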
Resorufin autofl = compounds fluorescent in resorufin spectral region; 59,000 compounds, 0.04% hits; max dye-equivalent concentration, M; Compound fluorescence, resorufin region 547/598 nm, buffer; active compounds read high
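Compounds in 100 mM Tris, pH 8.0, incubated 15 min at room temperature, then fluorescence read at 547 nm excitation/598 nm emission. Signal converted to dye-equivalent concentration via an on-plate six-point resorufin standard curve, per compound concentration.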
A647 autofl = A647 region autofluorescence. 59,000 tested, under 10 active. Compound fluorescence, A647 channel (570/671 nm), Tris buffer. max dye-equivalent concentration, M;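 also: values scaled relative to a standard on each plate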
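Each compound's intrinsic fluorescence at 570 nm excitation and 671 nm emission is measured across its concentration series in 100 mM Tris, pH 8.0, after 15 min at room temperature, and reported relative to an A647 curve.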
Fluorescein autfl = compound fluoresces in the fluorescein spectral region. AID 593. max fluorescein-equivalent concentration, M. 59,000 compounds, 0.91% hits. Compound autofluorescence, 480/540 nm, fluorescein-equivalent; active compounds read high; in the data active = max fluorescein-equivalent concentration above about 10 nM; inconclusive = between about 1.1 nM and that limit
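In this qHTS profile, compound fluorescence was measured with a 480 nm/540 nm filter pair following a 15-min room-temperature incubation in 100 mM Tris (pH 8.0). A six-point fluorescein series on each plate served for normalization.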
Numbers without * were called inactive; ! = repeats disagree. Only some compounds are listed: those with a hit (about 0.96% of all), similar ones and a draw of the others. Unless noted, no rule for the calls is given here.

`Cc1ccc(C2c3sc(=O)[nH]c3SC3C(=O)NC(=O)C32)cc1` (centres undefined) gave Texas Red fluor inactive, Rhodamine fluor inactive, A488 fluor inactive, Resorufin autofl inactive, A647 autofl 1e-09 and Fluorescein autfl 1.21e-08M*.
Screening O=C1C2[C@@H](c3ccccc3)N[C@@H](c3ccccc3)C1[C@H](c1ccccc1)N[C@H]2c1ccccc1 returned Texas Red fluor inactive, Rhodamine fluor inactive, A488 fluor inactive, Resorufin autofl inactive, A647 autofl 1e-09 and Fluorescein autfl inactive.
For CCN[C@@H]1C[C@H](N)[C@H](O[C@H]2OC(CN)=CC[C@H]2N)[C@@H](O)[C@H]1O[C@H]1OC[C@@](C)(O)[C@@H](NC)[C@@H]1O the results were Texas Red fluor inactive, Rhodamine fluor inactive, A488 fluor inactive, Resorufin autofl inactive, A647 autofl 1e-09 and Fluorescein autfl 2.43e-08M*.
Screening COc1cc(/C=C/C(=O)CC(=O)/C=C/c2ccc(O)c(OC)c2)ccc1O returned Texas Red fluor inactive, Rhodamine fluor inactive, A488 fluor inactive, Resorufin autofl inactive, A647 autofl 2.9e-08 and Fluorescein autfl inconclusive.
For Cc1nc(NCCCn2ccnc2)c2ccccc2n1 the results were Texas Red fluor inactive, Rhodamine fluor inactive, A488 fluor inactive, Resorufin autofl inactive, A647 autofl 8.4e-09 and Fluorescein autfl inconclusive.
CN(C)c1ncc2nc(-c3cccs3)c(=O)n(C)c2n1 was read as Texas Red fluor inactive, Rhodamine fluor inactive, A488 fluor inactive, Resorufin autofl inactive, A647 autofl 1.51e-08 and Fluorescein autfl 1.46e-08M*.
Screening CC(C)(C)OC(=O)N1CC=C2C(C#N)=C(N)C(C#N)(C#N)[C@H](c3cccnc3)[C@H]2C1 returned Texas Red fluor inactive, Rhodamine fluor inactive, A488 fluor inactive, Resorufin autofl inactive, A647 autofl 7.72e-08 and Fluorescein autfl inconclusive.
C[C@@H]1c2ccccc2Cn2cc3c(c21)C(=O)c1cccc(OP(=O)(O)OCc2ccccc2)c1C3=O was read as Texas Red fluor inactive, Rhodamine fluor inactive, A488 fluor inconclusive, Resorufin autofl inactive, A647 autofl 8.7e-09 and Fluorescein autfl 8.57e-08M*.
For COc1ccccc1CN1CCC2(CC1)CCN(C(=O)c1ccncc1)CC2 the results were Texas Red fluor inactive, Rhodamine fluor inactive, A488 fluor inactive, Resorufin autofl inactive, A647 autofl 2.3e-09 and Fluorescein autfl 1.06e-08M*.
For CCCOc1cc(N)ccc1C(=O)OCCN(CC)CC the results were Texas Red fluor inactive, Rhodamine fluor inactive, A488 fluor inactive, Resorufin autofl inactive, A647 autofl 2.48e-08 and Fluorescein autfl inconclusive.
For C[C@@H]1O[C@H](O[C@@H]2[C@@H](Oc3cc(O)c4c(c3)O[C@H](c3ccc(O)cc3)CC4=O)O[C@@H](CO)[C@@H](O)[C@H]2O)[C@@H](O)[C@H](O)[C@@H]1O the results were Texas Red fluor inactive, Rhodamine fluor inactive, A488 fluor inactive, Resorufin autofl inactive, A647 autofl 3e-08 and Fluorescein autfl inconclusive.
Screening O=C(O)c1ccccc1C1=Nc2ccc(O)cc2Oc2cc(O)ccc21 returned Texas Red fluor 1.27e-08M*, Rhodamine fluor inconclusive, A488 fluor inconclusive, Resorufin autofl inconclusive, A647 autofl 3.56e-08 and Fluorescein autfl 1.67e-07M*.
`CC(c1ccccc1)C1C(C#N)=C(N)SC(N)=C1C#N` (centres undefined) gave Texas Red fluor inactive, Rhodamine fluor inactive, A488 fluor inactive, Resorufin autofl inactive, A647 autofl 1e-09 and Fluorescein autfl inactive.
`NC(=O)c1cc2ccc(O)cc2oc1=NCc1ccccc1` gave Texas Red fluor inactive, Rhodamine fluor inactive, A488 fluor 1.48e-08M*, Resorufin autofl inactive, A647 autofl 1.3e-09 and Fluorescein autfl 2.69e-07M*.
COC(=O)c1c(=O)n(O)c2ccc(OC)cc2[n+]1[O-] was read as Texas Red fluor inactive, Rhodamine fluor inactive, A488 fluor inconclusive, Resorufin autofl inactive, A647 autofl 2e-09 and Fluorescein autfl 3.56e-08M*.
CCCCCCOC(=O)C(C#N)c1nc2ccccc2nc1N1CCOCC1 (centres undefined) was read as Texas Red fluor inactive, Rhodamine fluor inactive, A488 fluor inactive, Resorufin autofl inactive, A647 autofl 3.6e-09 and Fluorescein autfl inconclusive.
`CCOC(=O)c1[nH]c(C)c(/C(O)=C2\C(=O)C(=O)N(CCN(C)C)C2c2ccco2)c1C` (centres undefined) gave Texas Red fluor inactive, Rhodamine fluor inactive, A488 fluor inactive, Resorufin autofl inactive, A647 autofl 9.6e-09 and Fluorescein autfl inactive.
Screening O=C(CN1CCOCC1)N1CCN(C(=O)CN2CCOCC2)CC1 returned Texas Red fluor inactive, Rhodamine fluor inactive, A488 fluor inactive, Resorufin autofl inactive, A647 autofl 4.16e-08 and Fluorescein autfl inconclusive.
`CCOc1cc(C2C(C#N)=C(N)OC(C)=C2C(C)=O)cc(Br)c1O` (centres undefined) gave Texas Red fluor inactive, Rhodamine fluor inactive, A488 fluor 1.24e-08M*, Resorufin autofl inactive, A647 autofl 2.5e-09 and Fluorescein autfl 1.92e-07M*.
For Cc1cc(OCC(=O)NCCN2CCOCC2)ccc1Br the results were Texas Red fluor inactive, Rhodamine fluor inactive, A488 fluor inactive, Resorufin autofl inactive, A647 autofl 2.57e-08 and Fluorescein autfl 2.29e-08M*.
For CCOC(=O)N1CCN(c2c(NCCCN(CC)Cc3ccccc3)c(=O)c2=O)CC1 the results were Texas Red fluor inconclusive, Rhodamine fluor inactive, A488 fluor inactive, Resorufin autofl inactive, A647 autofl 6.2e-09 and Fluorescein autfl inactive.
COc1cc(/C=C/C2=NC(=O)C(C)(C)O2)ccc1O was read as Texas Red fluor inactive, Rhodamine fluor inactive, A488 fluor inactive, Resorufin autofl inactive, A647 autofl 1e-09 and Fluorescein autfl 2.98e-08M*.
Screening CC(=O)N1C(=O)C(=C2C=C(C)OC(C)=C2)c2ccccc21 returned Texas Red fluor inactive, Rhodamine fluor inactive, A488 fluor 1.28e-08M*, Resorufin autofl inactive, A647 autofl 1.88e-08 and Fluorescein autfl 2.26e-07M*.
CCCCn1c(CN2CCN(C)CC2)nc2ccccc21 was read as Texas Red fluor inactive, Rhodamine fluor inactive, A488 fluor inactive, Resorufin autofl inactive, A647 autofl 1e-09 and Fluorescein autfl inactive.
Screening Cc1nc2ccc(NC3=NCCCCC3)cc2s1 returned Texas Red fluor inactive, Rhodamine fluor inactive, A488 fluor inactive, Resorufin autofl inactive, A647 autofl 1e-09 and Fluorescein autfl inconclusive.
`COCCNc1nc(-c2cccc(NS(C)(=O)=O)c2)nc2ccccc12` gave Texas Red fluor inactive, Rhodamine fluor inactive, A488 fluor inactive, Resorufin autofl inactive, A647 autofl 1e-09 and Fluorescein autfl inactive.
CN(C)c1ncc2nc(-c3cccs3)c(=O)n(CCc3ccccc3)c2n1 was read as Texas Red fluor inconclusive, Rhodamine fluor inactive, A488 fluor inactive, Resorufin autofl inactive, A647 autofl 1.22e-08 and Fluorescein autfl inactive.
